Compounds with a hit are over-represented: about 2.8% of the library has one in this group of screens.
POLI inh: blocks human DNA polymerase iota activity; AID 588590; Pol iota fluorescent replication assay, 10 min; 390,000 tested, 1% active; Potency, µM (series often up to 115 µM), inactives show top-dose activity, negative = inhibition, usual class: inhibitors; further: potency means the concentration at half of the fitted maximal effect
Target sequence (Q9UNA4 whole entry, looked up): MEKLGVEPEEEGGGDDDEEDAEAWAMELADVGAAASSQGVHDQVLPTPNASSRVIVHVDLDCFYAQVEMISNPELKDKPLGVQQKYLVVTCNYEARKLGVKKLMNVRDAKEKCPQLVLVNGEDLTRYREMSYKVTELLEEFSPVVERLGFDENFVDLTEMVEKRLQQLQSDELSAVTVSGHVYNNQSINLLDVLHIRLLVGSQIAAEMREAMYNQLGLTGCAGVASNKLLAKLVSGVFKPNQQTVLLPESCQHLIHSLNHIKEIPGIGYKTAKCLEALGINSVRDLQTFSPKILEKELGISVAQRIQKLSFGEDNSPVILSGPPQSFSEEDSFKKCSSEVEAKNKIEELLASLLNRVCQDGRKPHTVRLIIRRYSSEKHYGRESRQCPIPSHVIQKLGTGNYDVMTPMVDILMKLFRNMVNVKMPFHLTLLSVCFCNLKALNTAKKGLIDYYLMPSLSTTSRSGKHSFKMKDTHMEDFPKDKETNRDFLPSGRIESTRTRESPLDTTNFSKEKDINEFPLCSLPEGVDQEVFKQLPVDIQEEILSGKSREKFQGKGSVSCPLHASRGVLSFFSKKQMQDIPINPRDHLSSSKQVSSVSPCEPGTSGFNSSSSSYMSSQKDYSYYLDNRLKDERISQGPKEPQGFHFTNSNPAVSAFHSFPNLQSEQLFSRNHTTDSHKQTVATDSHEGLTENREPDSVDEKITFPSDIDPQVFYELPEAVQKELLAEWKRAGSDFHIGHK
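Fluorescent replication assay read twice, at 0 min and 10 min after adding 50 nM (final) substrate. Enzyme (10 nM) and compounds were first incubated 15 min at room temperature; enzyme-free buffer wells were negative controls.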
PI5P4K alpha inh: inhibitors of human PI5P4K alpha | max response, % | AID 652105 | PI5P4Kalpha enzyme, ADP-Glo luminescence, 60 min; stronger effect = lower value | 330,000 tested, 1.2% active; active means max response of -50% or lower; inconclusive means between -30% and -50%; inactive means -30% or higher; further: value at the top dose of about 77 µM; on the % scale 0 is the no-effect control and ±100 the full control effect
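qHTS, 1536-well: enzyme/substrate mix, compound by pin tool, 5 microM ATP final; RT 60 min; ADP-Glo reagents 1 (45 min) then 2 (30 min); luminescence.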
Pol kappa inh-1: blocks human DNA polymerase kappa activity; 400,000 tested, 0.53% active; purified Pol kappa, fluorescent DNA synthesis assay, 10 min; AID 588579; Potency, µM (titrated, usually from 107 µM), without a hit: top-dose activity, negative = inhibition, hits mostly inhibitors; further: potency means the concentration at half of the fitted maximal effect; on the % scale 0 is the no-effect control and ±100 the full control effect
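Fluorescent qHTS in 1536-well format: enzyme (10 nM) and compound sat 15 min at room temperature before 50 nM substrate (final) was added. Signal taken at 0 and 10 min; no-enzyme buffer wells were negative controls.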
Pol beta inh: blocks human DNA polymerase beta activity; P06746; AID 485314; Potency, µM (series often up to 114 µM), without a hit: at the highest dose activity change, negative = inhibition, most hits filed as inhibitors; Pol beta primer extension/strand displacement, fluorescence kinetic; 340,000 tested, 1.3% active; further: potency means the concentration at half of the fitted maximal effect; on the % scale 0 is the no-effect control and ±100 the full control effect
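Reaction started by 50 nM substrate onto compound-treated Pol beta (10 nM, 15 min preincubation, room temperature); plates read at 0 min and 10 min. Normalized concentration-effect data fitted by four-parameter Hill equation.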
WRN inhibitor: WRN helicase (human) inhibition; Q14191; WRN helicase unwinding, fluorescent forked duplex, kinetic; Potency, µM (series often up to 114 µM), for the others: at the highest dose activity change, negative = inhibition, most hits filed as inhibitors; 360,000 tested, 0.46% active; further: potency means the concentration at half of the fitted maximal effect; on the % scale 0 is the no-effect control and ±100 the full control effect; nearly all actives have a fitted effect of over 55% in size
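Primary qHTS, 1536-well format. 20 nM WRN + compound, 15 min RT; start with 100 nM forked fluorophore/quencher duplex, 2 mM ATP (final); kinetic read ex 525/em 598 nm.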
Pol eta inh-1: inhibitors of human DNA polymerase eta | Potency, µM (doses to about 114 µM), for inactives: at the top dose activity change, negative = inhibition, hits mostly inhibitors | Q9Y253 | recombinant Pol eta, fluorescent DNA replication assay | 390,000 tested, 1.2% active; further: potency means the concentration at half of the fitted maximal effect; on the % scale 0 is the no-effect control and ±100 the full control effect
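Fluorescent replication assay: 50 nM final substrate added after a 15 min room-temperature compound preincubation with 10 nM enzyme. Signal taken at 0 min and again at 10 min.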
GALK inh confirm: galactokinase (human) inhibition, confirmation; shares compounds with Pol eta inh-1; purified GALK, Kinase-Glo ATP depletion luminescence; Potency, µM (highest dose often 115 µM), inactives show at the highest dose activity, negative = inhibition, usual class: inhibitors; 150 tested, 70% active; AID 2015
GALK redox cs: counter-screen for GALK inhibitors: redox cycling H2O2 generation. Phenol red-HRP H2O2 redox cycling, absorbance 600 nm. Potency, µM (titrated, usually from 115 µM), without a hit: at the highest dose activity change, negative = H2O2 signal, usual class: inhibitors. shares compounds with Pol eta inh-1. 150 tested, 40% active
HEK293 tox: counter-screen for GALK inhibitors: HEK293 cell cytotoxicity; shares compounds with Pol eta inh-1; HEK-293 viability, ATP luminescence (CellTiter-Glo), 24/48 h; Potency, µM (series often up to 46.1 µM), for the others: at the top dose activity change, negative = cytotoxicity, actives largely listed as inhibitors; 170 tested, 10% active; AID 2547; further: potency means the concentration at half of the fitted maximal effect; on the % scale 0 is the no-effect control and ±100 the full control effect
Pol kappa inh-2: confirmation of human DNA polymerase kappa inhibitors | Potency, µM, usual class: inhibitors | shares compounds with Pol eta inh-1 | purified Pol-kappa, fluorescent strand-displacement substrate | 920 tested, 76% active; further: potency means the concentration at half of the fitted maximal effect
Pol eta inh-2: Pol eta (human) inhibition, cherry-pick confirmation; shares compounds with Pol eta inh-1; Potency, µM, actives largely listed as inhibitors; Pol eta primer extension, TAMRA/BHQ fluorescence, 10 min; AID 720502; 2,600 tested, 64% active; further: potency means the concentration at half of the fitted maximal effect
Numbers without * were called inactive; ? = inconclusive; / = no result shown; [ ] = dose if it differs, or a comment. Unless noted, the call rests on the fitted dose curve; in most records, active means well fitted curve in the direction sought with a large enough effect; inconclusive means small, poorly fitted or top-dose-only effect, or another doubt; inactive means no such curve, though single readings can be large; an effect the other way counts as inactive or inconclusive.

SMILES | POLI inh | PI5P4K alpha inh | Pol kappa inh-1 | Pol beta inh | WRN inhibitor | Pol eta inh-1 | Pol eta inh-2 | others
O=C(/C=C/c1ccco1)Nc1cccc(NC(=O)/C=C/c2ccco2)n1 | 35µM* | -58* | -30% | 25µM* | -16%[11.6 µM] | 20µM* | ?
O=C(CSc1nnc2ccccn12)NNC(=O)c1ccccc1F | 73% | 7 | -12% | / | 2% | 0% | /
COc1ccc(/C=C2\SC(N)=NC2=O)cc1 | 99% | 6 | -14% | 0% | -14% | -14% | /
O=C(Nc1ccc(S(=O)(=O)O)cc1)c1ccc2c(c1)S(=O)(=O)c1ccccc1C2=O | 8% | -20 | -3% | / | -18% | 28µM* | 67*
CCOC(=O)Nc1csnn1 | -16% | 0 | -2% | 25% | -12% | -4% | /
O=C1C=C(N(CCO)Cc2ccccc2)c2ccccc2C1=O | 4.5µM* | -9 | -13% | -17% | -5% | 20µM* | / | GALK inh confirm=12µM*;GALK redox cs=6µM*;HEK293 tox=-2%
COc1ccc(NC(=O)Cn2cnc3sc(C)c(S(=O)(=O)N4CCOCC4)c3c2=O)cc1Cl | 77% | -13 | -23% | 0% | 0% | -15% | /
CC(=O)Oc1ccc(C(=O)Nc2cccc(C(=O)NC(C)(C)C)c2)cc1 | 56% | ? | 3% | -14% | -7% | -10% | /
Cc1ccccc1OCC(=O)OCC(=O)Nc1ncc(Cl)c(C)c1Cl | ? | -19 | ? | / | -11%[11.6 µM] | 28µM* | ? | Pol kappa inh-2=?
CC1=NN(c2ccc(S(=O)(=O)O)cc2Cl)C(=O)C1 | ? | 1 | -14% | -3% | -14% | ? | /
Cc1ccccc1N=Cc1cc2c(cc1[N+](=O)[O-])OCO2 | 31% | -7 | -11% | 11% | -22%[57.1 µM] | -15% | /
COc1ccccc1-c1nn2c(-c3cc(-c4ccccc4)n[nH]3)nnc2s1 | -1% | / | 8% | / | / | / | /
COc1cc(Br)c(C(=O)c2nccc3cc(OC)c(OC)cc23)cc1OC | 1.8µM* | -7 | 9% | -2% | -12%[11.6 µM] | 79µM* | ?
COc1ccc(C2=NN(c3nc(-c4ccccc4)c(CC(=O)O)s3)C(c3ccco3)C2)cc1 (stereo unspecified) | ? | ? | ? | 22µM* | ? | 28µM* | ? | Pol kappa inh-2=15*
O=c1c2ccccc2sn1-c1ccc(S(=O)(=O)N2CCCCC2)cc1 | 17% | / | -5% | / | -7% | -10% | /
O=C(CN1C(=O)S/C(=C\c2cccn2-c2ccc(C(=O)O)cc2)C1=O)Nc1ccc(F)cc1 | / | / | / | / | / | / | 30*
Cc1ccc(N2CC(C(=O)Nc3cccc(C(=O)NC4CC4)c3)CC2=O)cc1 (stereo unspecified) | ? | -4 | 0% | / | -12% | 35µM* | / | Pol kappa inh-2=?
O=C(O)COc1ccccc1/C=C1\SC(=S)N(/N=C/c2ccccc2O)C1=O | ? | -5 | -28% | -17% | ? | 22µM* | 48* | Pol kappa inh-2=75*
O=C(/C=C\c1ccco1)NC(=S)Nc1ccccc1O | ? | -53* | ? | 56µM* | ? | 22µM* | ?

Screening data as filed in PubChem BioAssay.
